From PubChem BioAssay (NCATS)
Several values for one entry are separate records, joined by “and”; a condition that tells them apart may be missing. Identical values can stand only once. A number with no mark means an inactive call. Results filed as inconclusive are left out. Activity calls are given as the source filed them. Unless noted, calls come from the whole dose curve; as a rule, active = well fitted curve in either direction with a large enough effect (not every such curve was filed as active); inconclusive = small, poorly fitted or top-dose-only effect, or another doubt; inactive = flat fitted curve, though single readings scatter.

What was measured:
[1] = AP1 Signaling Pathway (AID 357); conditions: ME-180 AP-1-bla reporter, EGF-induced, beta-lactamase ratio, 5 h; note: % is set by controls: 0 for no effect and ±100 for the full control effect
How it was run: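 In this screen, ME-180 cells in Opti-MEM with 0.5% dialyzed FBS received EC50 EGF and compound titrations for 5 h. AP-1 reporter beta-lactamase was detected via CCF4 ratio, giving AC50 for positive and negative modulators.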

[2] = biological target: Cytochrome P450 1A2 (Homo sapiens) (UniProt P05177); assay: p450-cyp1a2 (AID 410; calls by dose curve; note: potency is the fitted concentration of half-maximal effect;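 for activity change, negative = inhibition: -100% = full effect of reference inhibitor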); conditions: recombinant CYP1A2, luciferin-ME demethylation, luminescence; series mostly up to 25.6 µM
Cytochrome P450 1A2 (Homo sapiens), sequence (P05177 whole entry, looked up): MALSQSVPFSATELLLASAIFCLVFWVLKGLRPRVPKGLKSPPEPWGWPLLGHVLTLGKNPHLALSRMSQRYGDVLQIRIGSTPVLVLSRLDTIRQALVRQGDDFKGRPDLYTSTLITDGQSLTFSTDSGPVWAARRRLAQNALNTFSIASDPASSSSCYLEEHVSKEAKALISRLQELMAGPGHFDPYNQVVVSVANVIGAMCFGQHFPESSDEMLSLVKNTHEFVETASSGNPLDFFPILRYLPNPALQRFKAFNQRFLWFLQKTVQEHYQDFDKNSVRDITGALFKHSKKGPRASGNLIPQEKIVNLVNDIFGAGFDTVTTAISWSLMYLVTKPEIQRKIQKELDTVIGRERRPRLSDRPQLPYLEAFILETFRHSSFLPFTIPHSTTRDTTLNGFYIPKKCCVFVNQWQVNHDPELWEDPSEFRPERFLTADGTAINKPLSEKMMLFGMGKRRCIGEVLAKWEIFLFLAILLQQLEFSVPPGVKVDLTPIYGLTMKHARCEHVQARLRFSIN
How it was run: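 20nM CYP1A2 with 100uM Luciferin-ME (at Km) in 100mM KPO4; compound preincubated 10 min, NADPH regeneration added, 60 min at room temperature. Luciferin quantified by luminescence after detection reagent; normalized to 57 uM furafylline.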

[3] = NFAT Signaling Pathway (AID 444); conditions: Jurkat NFAT-bla M1, carbachol, beta-lactamase ratio, 5 h;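 note: carbachol stimulus at about its EC50 of 1 µM final; % is set by controls: 0 for no effect and ±100 for the full control effect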
How it was run: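 Jurkat cells carrying an NFAT-driven β-lactamase reporter and co-transfected muscarinic M1 receptor were treated with compound plus carbachol (1 uM final, an EC50 level) for 5 h at 37 °C. CCF4 loading followed for 1 h at RT; 460/530 nm ratio gave %activity.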

[4] = Stat Signaling Pathway (AID 446); conditions: ME-180 SIE beta-lactamase reporter, IL-6 stimulated, 5 h;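 note: ME-180 cervical cancer cells given 40 pM IL-6 alongside compound; SIE-controlled beta-lactamase reporter measured as 460/530 nm FRET emission ratio; % is set by controls: 0 for no effect and ±100 for the full control effect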
How it was run: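 Screening format detects activators and inhibitors alike: ME-180 SIE-bla cells stimulated at 40 pM IL-6 for 5 hrs with compound, then dual-emission beta-lactamase read at 405 nm excitation.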

[5] = biological target: Glucocorticoid receptor (Homo sapiens) (UniProt P04150); assay: GR-GFP Redistribution (AID 450;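 active = compounds whose dose series gives a full or clear partial fitted curve of increased nuclear translocation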; note: potency is the fitted concentration of half-maximal effect); conditions: U2OS GR-GFP nuclear translocation, laser cytometry, 2 h
Glucocorticoid receptor (Homo sapiens), sequence (P04150 whole entry, looked up, the tested form may be a part): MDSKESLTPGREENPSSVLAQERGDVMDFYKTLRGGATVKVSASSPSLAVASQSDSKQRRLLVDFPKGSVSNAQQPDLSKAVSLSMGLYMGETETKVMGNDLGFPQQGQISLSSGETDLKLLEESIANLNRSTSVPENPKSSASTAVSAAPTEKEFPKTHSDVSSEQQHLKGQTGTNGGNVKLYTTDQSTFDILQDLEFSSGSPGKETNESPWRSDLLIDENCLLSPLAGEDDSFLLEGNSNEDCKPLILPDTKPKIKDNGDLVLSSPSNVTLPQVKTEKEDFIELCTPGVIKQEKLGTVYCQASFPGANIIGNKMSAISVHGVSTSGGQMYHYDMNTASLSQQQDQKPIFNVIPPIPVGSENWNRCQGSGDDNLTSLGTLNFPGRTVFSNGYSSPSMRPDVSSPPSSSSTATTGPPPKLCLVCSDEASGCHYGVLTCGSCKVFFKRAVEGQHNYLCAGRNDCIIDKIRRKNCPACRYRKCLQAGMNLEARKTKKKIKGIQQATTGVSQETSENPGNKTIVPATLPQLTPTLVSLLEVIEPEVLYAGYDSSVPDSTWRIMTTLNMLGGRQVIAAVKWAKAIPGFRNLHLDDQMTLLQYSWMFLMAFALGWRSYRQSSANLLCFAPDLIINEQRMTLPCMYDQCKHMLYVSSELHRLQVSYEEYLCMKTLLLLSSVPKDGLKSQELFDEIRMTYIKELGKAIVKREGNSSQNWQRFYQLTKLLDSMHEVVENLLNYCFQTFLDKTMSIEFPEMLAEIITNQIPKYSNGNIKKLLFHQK

[6] = biological target: Glucocorticoid receptor (Homo sapiens) (UniProt P04150); assay: GR-EFC Redistribution (AID 451; calls by dose curve; note: potency is the fitted concentration of half-maximal effect); conditions: CHO-K1 GR-EFC translocation, beta-gal luminescence, 2 h
How it was run: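 CHO-K1 cells stably expressing nuclear-localized β-gal enzyme acceptor and GR fused C-terminally to the enzyme donor fragment; ligand-driven nuclear translocation restores β-gal by complementation. Compounds titrated up to 46 uM final, 2 h at 37 °C; luminescence read.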

[7] = biological target: Mitogen-activated protein kinase 10 (Mus musculus) (UniProt Q61831); assay: JNK3 AlphaScreen Assay (AID 530); conditions: JNK3 lysate, c-Jun phosphorylation; series mostly up to 25.6 µM;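 note: kinase came from lysate of stimulated human HepG2 cells; signal reports phosphorylation of biotinylated GST-cJun 1-79 at Ser73 with 10 µM ATP; % is set by controls: 0 for no effect and ±100 for the full control effect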
How it was run: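 Inhibitors reduce antibody binding to phosphorylated biotin-cJun, lowering AlphaScreen luminescence. Lysates from HepG2 cells pre-activated by IL-1beta plus TNF-alpha supplied JNK3; compounds were titrated.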

[8] = biological target: Lysosomal acid glucosylceramidase (Homo sapiens) (UniProt P04062); assay: Glucocerebrosidase-p2 (AID 348; in the data active = potency below about 10 µM; note: potency is the fitted concentration of half-maximal effect); conditions: purified GBA, blue fluorogenic substrate, 40 min
Lysosomal acid glucosylceramidase (Homo sapiens), sequence (P04062 whole entry, looked up): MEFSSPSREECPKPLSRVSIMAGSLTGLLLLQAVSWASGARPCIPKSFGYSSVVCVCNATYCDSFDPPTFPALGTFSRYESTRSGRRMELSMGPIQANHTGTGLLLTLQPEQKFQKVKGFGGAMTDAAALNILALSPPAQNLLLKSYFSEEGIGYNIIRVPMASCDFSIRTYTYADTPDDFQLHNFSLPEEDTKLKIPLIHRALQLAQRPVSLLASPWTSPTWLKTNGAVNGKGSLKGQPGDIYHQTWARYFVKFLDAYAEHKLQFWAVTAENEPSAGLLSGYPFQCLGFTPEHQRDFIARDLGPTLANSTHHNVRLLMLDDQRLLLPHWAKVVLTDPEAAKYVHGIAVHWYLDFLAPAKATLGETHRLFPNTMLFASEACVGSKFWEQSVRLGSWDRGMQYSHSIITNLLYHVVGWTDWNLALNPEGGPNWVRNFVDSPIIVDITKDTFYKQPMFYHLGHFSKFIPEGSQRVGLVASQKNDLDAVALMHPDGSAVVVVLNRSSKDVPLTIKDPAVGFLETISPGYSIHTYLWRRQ
How it was run: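 Compounds titrated from 0.6 nM upwards against 0.2 nM enzyme in pH 5.9 citric acid/KH2PO4, taurocholate, tween-20; blue fluorogenic substrate 80 uM, 40 min room temperature, stopped and read Ex 365/Em 440 for AC50.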

[9] = Cell Viability - Jurkat (AID 426;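 active = dose-dependent loss of cell ATP signal giving a full or clear fitted curve, ranked by lower potency value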; note: potency is the fitted concentration of half-maximal effect); conditions: qHTS
How it was run: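 Jurkat (Clone E6-1) cells, 5000/well in complete medium, exposed to compounds for 40 hr at 37C; intracellular ATP measured by CellTiter-Glo luminescence after 20 min at room temperature. AC50 from Hill fits.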

[10] = Cell Viability - N2a (AID 540; active = well fitted curve in the direction sought with a large enough effect; an effect the other way counts as inactive or inconclusive; note: potency is the fitted concentration of half-maximal effect; nearly all actives have a fitted effect of over 45% in size); conditions: N2a mouse neuroblastoma cell viability; activity change, negative = cytotoxicity: at 92.2 µM (top of the series)
How it was run: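 Mouse neuroblastoma N2a cells, 1500/well, exposed to compounds 40 h at 37 °C in complete medium. Viability measured as cellular ATP by CellTiter-Glo luminescence; AC50 from Hill fits of concentration-response.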

[11] = Cell Viability - NIH 3T3 (AID 541; active = well fitted curve in the direction sought with a large enough effect; an effect the other way counts as inactive or inconclusive; note: potency is the fitted concentration of half-maximal effect; nearly all actives have a fitted effect of over 25% in size); conditions: NIH 3T3 cell viability, qHTS; activity change, negative = cytotoxicity: at 92.2 µM (top of the series)
How it was run: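 Mouse NIH 3T3 fibroblasts, 1000 cells/well, rested 5 hr at 37 °C, then exposed to compound for 40 hr at 37 °C in complete medium. Viability read as intracellular ATP by CellTiter-Glo luminescence; AC50 from Hill-equation fits of concentration-response data.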

[12] = Cell Viability - HUV-EC-C (AID 542; active = well fitted curve in the direction sought with a large enough effect; an effect the other way counts as inactive or inconclusive; note: potency is the fitted concentration of half-maximal effect; nearly all actives have a fitted effect of over 35% in size); conditions: HUV-EC-C endothelial cell viability, qHTS; series mostly up to 92.2 µM
How it was run: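 HUV-EC-C human vascular endothelial cells, 1000/well, exposed to compound for 40 hr at 37 °C in complete medium. Intracellular ATP was read by CellTiter-Glo luminescence. AC50 came from Hill-equation fits of concentration-response data.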

[13] = Cell Viability - H-4-II-E (AID 543; active = well fitted curve in the direction sought with a large enough effect; an effect the other way counts as inactive or inconclusive; note: potency is the fitted concentration of half-maximal effect; nearly all actives have a fitted effect of over 35% in size); conditions: H-4-II-E rat hepatoma viability; series mostly up to 92.2 µM
How it was run: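 Rat hepatoma H-4-II-E cells, 1500 per well, treated 40 h at 37 °C in complete medium. Cellular ATP read by CellTiter-Glo luminescence; AC50 from Hill fits of concentration-response.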

Q: For N[C@@H](Cc1cnc[nH]1)C(=O)O, which activity change, negative = inhibition ([1]; at 38 µM (top of the series)) is on record?
A: 2.79%

Q: What about the Potency [2] of the same compound?
A: inactive

Q: And the activity change, negative = inhibition ([3]; at 38 µM (top of the series))?
A: -0.542%

Q: And the activity, negative = inhibition ([4]; at 38 µM (top of the series))?
A: 27.2%

Q: What about the Potency [5] of the same compound?
A: > 46 µM

Q: And the Potency [6]?
A: > 46 µM

Q: For COc1cc(-c2ccc(=O)[nH]n2)ccc1OC(F)F, which activity change, negative = inhibition ([1]; at 17.2 µM (top of the series)) is on record?
A: -8.42%

Q: And the activity change, negative = inhibition ([1]; at 38 µM (top of the series))?
A: 17.6%

Q: And the Potency [2]?
A: 10 µM (active) and 5.01 µM (active) and 2.51 µM (active)

Q: What about the activity change, negative = inhibition ([3]; at 17.2 µM (top of the series)) of the same compound?
A: -13.5%

Q: What about the activity change, negative = inhibition ([3]; at 38 µM (top of the series)) of the same compound?
A: -7.13%

Q: What about the activity, negative = inhibition ([4]; at 17.2 µM (top of the series)) of the same compound?
A: 0.425%

Q: And the activity, negative = inhibition ([4]; at 38 µM (top of the series))?
A: -14.4%

Q: What about the Potency [5] of the same compound?
A: > 46 µM and > 20.6 µM

Q: What about the Potency [6] of the same compound?
A: > 46 µM and > 20.6 µM

Q: What about the outcome [7] of the same compound?
A: inactive

Q: What does the source list for Oc1ccc(Cl)cc1Sc1cc(Cl)ccc1O?
A: Potency [8]: > 11.4 µM; activity change, negative = inhibition ([1]; at 7.69 µM (top of the series)): -7.34%; Potency [2]: 3.98 µM (active); Potency [9]: 56.7 µM (active); Potency [5]: > 46 µM; Potency [6]: > 9.22 µM; outcome [7]: inactive; Potency [10]: 31.6 µM (active); Potency [11]: 31.6 µM (active); Potency [12]: 31.6 µM (active); Potency [13]: 39.8 µM (active)

Q: For OC(CCN1CCCCC1)(c1ccccc1)c1ccccc1, which Potency [8] is on record?
A: > 11.4 µM

Q: And the activity change, negative = inhibition ([1]; at 7.69 µM (top of the series))?
A: -3.31%

Q: What about the activity change, negative = inhibition ([1]; at 17.2 µM (top of the series)) of the same compound?
A: 7.98% and -4.16%

Q: And the Potency [2]?
A: inactive

Q: And the activity change, negative = inhibition ([3]; at 7.69 µM (top of the series))?
A: -73.6% (active)

Q: What about the activity change, negative = inhibition ([3]; at 17.2 µM (top of the series)) of the same compound?
A: -42.4% (active) and -77.8% (active)

Q: And the activity, negative = inhibition ([4]; at 7.69 µM (top of the series))?
A: -4.56%

Q: And the activity, negative = inhibition ([4]; at 17.2 µM (top of the series))?
A: 8.93% and 3.51%

Q: And the outcome [7]?
A: inactive

Q: For CN(C(=O)CN(CCO)CC(=O)N(C)C(C)(C)Cc1ccccc1)C(C)(C)Cc1ccccc1, which activity change, negative = inhibition ([1]; at 17.2 µM (top of the series)) is on record?
A: -21.6%

Q: What about the Potency [2] of the same compound?
A: inactive

Q: And the activity change, negative = inhibition ([3]; at 17.2 µM (top of the series))?
A: -2.45%

Q: And the activity, negative = inhibition ([4]; at 17.2 µM (top of the series))?
A: 5.14%

Q: And the Potency [5]?
A: > 20.6 µM

Q: What about the Potency [6] of the same compound?
A: > 20.6 µM

Q: What about the outcome [7] of the same compound?
A: inactive

Q: Which activity change, negative = inhibition ([1]; at 38 µM (top of the series)) does the source give for O=C(O)c1cc2cc(Cc3cccnc3)ccc2o1 here?
A: -4.5%

Q: And the Potency [2]?
A: inactive

Q: And the activity change, negative = inhibition ([3]; at 38 µM (top of the series))?
A: -0.641%

Q: And the activity, negative = inhibition ([4]; at 38 µM (top of the series))?
A: 6.34%

Q: And the Potency [5]?
A: > 46 µM

Q: And the Potency [6]?
A: > 46 µM

Q: What about the outcome [7] of the same compound?
A: inactive

Q: For CN(C)CC/C=C1\c2ccccc2Sc2ccc(Cl)cc21, which Potency [8] is on record?
A: > 11.4 µM

Q: And the activity change, negative = inhibition ([1]; at 7.69 µM (top of the series))?
A: 20.4%

Q: And the Potency [2]?
A: 1.58 µM (active) and 3.98 µM (active)

Q: And the activity, negative = inhibition ([4]; at 7.69 µM (top of the series))?
A: -3.4%

Q: What about the activity, negative = inhibition ([4]; at 17.2 µM (top of the series)) of the same compound?
A: -6.29%

Q: What about the Potency [5] of the same compound?
A: > 20.6 µM and > 46 µM

Q: And the Potency [6]?
A: > 20.6 µM and > 9.22 µM

Q: And the outcome [7]?
A: inactive
